Source: PubChem BioAssay
Sampled rows, rich in hits. Any-hit rate of the full collection: about 1.6%.
V-ATPase pHluor: alters yeast V-ATPase proton transport; S. cerevisiae, pHLuorin cytosolic pH fluorescence; response, % at 10 µM; hit rate 0.37% among 350,000; AID 504577; in the data active means response mostly above about 7.3%, no sharp cut-off; inactive means mostly below about 5.4%; further: actives read high
NPR2 activator: GC-B (human) receptor activation | HEK293-GC-B cells, CNP EC30, cGMP TR-FRET; 0% at EC30 CNP, 100% saturating CNP | activation, % at 10 µM | hit rate 0.11% among 370,000;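 active means activation at 10 µM reaching about 35% in either raw or pattern-adjusted values, limit read from the data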
GC-A act: GC-A (human) enzyme activation; P16066; hit rate 0.14% among 370,000; activation, % at 10 µM; HEK293 GC-A cells, cGMP TR-FRET, EC30 ANP; 0% at EC30 ANP, 100% saturating ANP; in the data active means activation above about 40%
Efflux pump inh: inhibitors of Candida antifungal efflux pumps expressed in yeast. inhibition, % at 10 µM. hit rate 0.44% among 330,000. S. cerevisiae Candida pump triplex, Nile Red efflux;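 active means plate passing quality check with inhibition over a set limit, or well fluorescence over plate mean plus 4 SD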;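 further: Nile Red retained in pooled yeast measured as flow cytometry median fluorescence; higher means more Nile Red kept so more efflux inhibition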
NSD2 HMT inh: blocks human histone methyltransferase NSD2. inhibition, % at 12.5 µM. AID 743445. NSD2 peptide methylation, AlphaScreen, 120 min. hit rate 0.54% among 310,000. O96028; in the data active means inhibition above about 50%
Target sequence (O96028 whole entry, looked up): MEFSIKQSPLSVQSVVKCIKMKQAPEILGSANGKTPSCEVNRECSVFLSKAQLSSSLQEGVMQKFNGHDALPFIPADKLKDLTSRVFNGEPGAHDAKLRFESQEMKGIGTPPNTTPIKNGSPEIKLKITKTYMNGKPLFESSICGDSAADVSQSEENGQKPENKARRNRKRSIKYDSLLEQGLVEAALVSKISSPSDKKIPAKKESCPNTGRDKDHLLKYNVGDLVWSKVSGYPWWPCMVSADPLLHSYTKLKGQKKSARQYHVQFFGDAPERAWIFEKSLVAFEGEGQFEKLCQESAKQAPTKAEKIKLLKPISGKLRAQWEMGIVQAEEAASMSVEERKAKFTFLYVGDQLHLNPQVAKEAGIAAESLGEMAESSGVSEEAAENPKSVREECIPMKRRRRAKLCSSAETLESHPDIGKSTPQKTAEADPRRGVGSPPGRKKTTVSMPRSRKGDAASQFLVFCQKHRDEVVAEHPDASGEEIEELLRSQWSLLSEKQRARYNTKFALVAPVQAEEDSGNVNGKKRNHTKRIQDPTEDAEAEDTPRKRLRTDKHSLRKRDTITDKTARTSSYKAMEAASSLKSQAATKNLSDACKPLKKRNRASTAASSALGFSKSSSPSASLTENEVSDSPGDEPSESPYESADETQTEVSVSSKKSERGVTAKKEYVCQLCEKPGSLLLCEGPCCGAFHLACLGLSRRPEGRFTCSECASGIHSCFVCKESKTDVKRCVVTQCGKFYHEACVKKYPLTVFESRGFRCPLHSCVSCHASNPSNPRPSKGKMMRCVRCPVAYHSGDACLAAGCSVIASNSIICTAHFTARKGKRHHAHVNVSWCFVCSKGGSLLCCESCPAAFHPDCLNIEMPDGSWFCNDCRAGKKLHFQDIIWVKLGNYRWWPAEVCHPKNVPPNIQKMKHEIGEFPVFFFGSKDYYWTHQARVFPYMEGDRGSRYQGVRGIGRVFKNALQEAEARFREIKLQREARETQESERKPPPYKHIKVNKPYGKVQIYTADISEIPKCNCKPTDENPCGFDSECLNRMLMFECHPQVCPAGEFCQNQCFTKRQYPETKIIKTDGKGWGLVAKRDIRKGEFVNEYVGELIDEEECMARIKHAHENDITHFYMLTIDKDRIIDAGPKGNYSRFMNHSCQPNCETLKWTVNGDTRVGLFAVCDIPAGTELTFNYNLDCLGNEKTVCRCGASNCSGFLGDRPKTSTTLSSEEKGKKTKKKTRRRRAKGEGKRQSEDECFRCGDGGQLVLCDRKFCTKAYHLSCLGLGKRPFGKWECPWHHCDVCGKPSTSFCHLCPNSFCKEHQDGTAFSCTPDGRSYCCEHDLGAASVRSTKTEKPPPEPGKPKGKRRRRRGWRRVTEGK
Rce1 inhib: yeast Ras-converting enzyme inhibition; yeast membranes, quenched prenylated peptide cleavage fluorescence; AID 2563; calls only; hit rate 0.27% among 290,000; Q03530;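 active means fall in fluorescence gain of 50% or more versus controls, with final raw signal at or below 3038400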
AlphaScreen art: AlphaScreen assay artifact in NSD2 counter-screen; hit rate 9.4% among 1,500; shares compounds with NSD2 HMT inh; AlphaScreen artifact counterscreen, preloaded methylated H4 peptide; AC35, µM (doses to about 10 µM); call rule not given here
Of the large screens only hits and unclear results are named; the others gave an inactive call (follow-up assays come after a bar, where shown).

CC(COc1ccc(CC#N)cc1)CN1CCC(C(O)(c2ccccc2)c2ccccc2)CC1 (stereo not given)	none (no result: V-ATPase pHluor, Efflux pump inh, NSD2 HMT inh, Rce1 inhib)
CCc1ccc(S(=O)(=O)Nc2cc(SCC(=O)O)c(O)c3ccccc23)cc1	NSD2 HMT inh 112.5 | AlphaScreen art inactive
O=C(NC1CCCCN(Cc2cccc(Cl)c2)C1=O)c1ccc(COc2ccccc2)cc1 (stereo not given)	none (no result: V-ATPase pHluor, Efflux pump inh, NSD2 HMT inh, Rce1 inhib)
O=c1c([N+](=O)[O-])c(Cl)c2ccccc2n1Cc1ccccc1	none (no result: V-ATPase pHluor, Efflux pump inh, NSD2 HMT inh, Rce1 inhib)
CCc1ccc(NC(=S)Nc2cccc3cnccc23)cc1	NSD2 HMT inh 98.2 | AlphaScreen art inactive
COc1cc2c(cc1OC)C(SC)=NC1(CCCC1)C2	none (no result: Rce1 inhib)
CN1CCN(C2=C(Cl)C(=O)N(C3CCCCC3)C2=O)CC1	none
CCOC(=O)c1ccc(NC(=O)COc2ccc(CNCCO)cc2OCC)cc1	none
CC(NC1=CC(=O)c2cccnc2C1=O)C(O)c1ccccc1 (stereo not given)	NSD2 HMT inh 114 (no result: Efflux pump inh, Rce1 inhib) | AlphaScreen art inactive
CC(C)(C)NC(=O)C(c1cccnc1)N(C(=O)c1cnc[nH]1)c1ccc(C(C)(C)C)cc1 (stereo not given)	none (no result: V-ATPase pHluor, Efflux pump inh, Rce1 inhib)
Oc1ccc(-c2csc(Nc3cccc4ccccc34)n2)cc1O	NSD2 HMT inh 51 | AlphaScreen art inactive
CC(=O)Nc1ccc(-c2csc(NC(=O)CN3C(=O)NC4(CCCC4)C3=O)n2)cc1	none
COC1=CC(=O)c2c(ccc3ncnc(N)c23)C1=O	NSD2 HMT inh 121.6 (no result: Efflux pump inh, Rce1 inhib) | AlphaScreen art inactive
CCCCNC1=CC(=O)C(=O)c2ccccc21	NSD2 HMT inh 140 | AlphaScreen art inactive
COC(=O)[C@]12C[C@H](CC(=O)NCc3ccccc3)C(=O)N(Cc3cccc4ccccc34)C1=C[C@H](C1CCCC1)O[C@@H]2C	none (no result: V-ATPase pHluor, Efflux pump inh, NSD2 HMT inh, Rce1 inhib)
O=S1(=O)c2c(NCc3ccco3)cccc2Oc2ccccc2CN1Cc1cn(Cc2ccc(F)cc2)nn1	none (no result: V-ATPase pHluor, Efflux pump inh, NSD2 HMT inh, Rce1 inhib)
Cc1cccc(C(=O)NNC(=O)CCn2nnc3ccccc32)c1	none
CC(NC(=O)c1cccc(Br)c1)c1ccccc1 (stereo not given)	NSD2 HMT inh 96 | AlphaScreen art inactive
Cc1[nH]c(=O)[nH]c1C(=O)CCCCC(=O)O	NSD2 HMT inh 130 | AlphaScreen art inactive
Cc1ccccc1CS(=O)(=O)Cc1ccc(C(=O)Nc2c(C)cccc2C)o1	none (no result: V-ATPase pHluor, Efflux pump inh, Rce1 inhib)
Cn1c(=O)[nH]c(=O)c2c1nc(N/N=C/c1ccncc1)n2Cc1ccc(F)cc1	NSD2 HMT inh 62 | AlphaScreen art inactive
CC(C)(C)/C=N/NC(=O)CNC(=O)c1ccc2c(c1)OCCO2	NSD2 HMT inh 50.4 | AlphaScreen art inactive
COc1ccc(C(=O)Nn2c(SCC(=O)c3ccc(Cl)cc3)nc3ccccc3c2=O)cc1	NSD2 HMT inh 116.4 | AlphaScreen art inactive
Cc1cc(C)n(-c2nc(NCC(C)O)c3c4c(sc3n2)COC(C)(C)C4)n1 (stereo not given)	NSD2 HMT inh 80.6 | AlphaScreen art inactive
Cc1ccc(Cl)cc1NC(=O)C[n+]1ccc(Cc2ccc([N+](=O)[O-])cc2)cc1	NSD2 HMT inh 84.1 | AlphaScreen art inactive
COCCCNC(=O)c1ccc2c3c(onc13)-c1ccccc1C2=O	NSD2 HMT inh 53 (no result: NPR2 activator, GC-A act) | AlphaScreen art inactive
CCOC(=O)C(Oc1ccc2c(-c3ccc(OC)cc3)cc(=O)oc2c1C)c1ccccc1 (stereo not given)	NSD2 HMT inh 53.2 | AlphaScreen art inactive
COC(=O)c1ccc(Cn2ccc3ccc(-c4ccc5ccn(C(=O)c6cccc(OC)c6)c5c4)cc32)cc1	none (no result: V-ATPase pHluor, Efflux pump inh, NSD2 HMT inh, Rce1 inhib)
CCN(CC)C(=O)Cn1nc(Cc2ccncc2)c2ccccc2c1=O	none (no result: V-ATPase pHluor, Efflux pump inh, Rce1 inhib)
CCCCN1CCN(C(=O)Cn2c(=O)c3ccccc3n(CC)c2=O)CC1	none (no result: V-ATPase pHluor, Efflux pump inh, Rce1 inhib)
COc1ccc(CNC(=O)CN(c2ccc(C)cc2)S(=O)(=O)c2c(C)noc2C)cc1	NSD2 HMT inh 63 | AlphaScreen art inactive
O=C(Nc1nnc(SCc2ccc(F)cc2)s1)c1ccccn1	NSD2 HMT inh 65.1 (no result: Efflux pump inh) | AlphaScreen art inactive
COc1ccc(OC)c(/C=C2\SC(=S)N(NS(=O)(=O)c3ccc(C)cc3)C2=O)c1	NSD2 HMT inh 51.6 | AlphaScreen art inactive
COc1ccc(OCCSc2nnc(CCNC(=O)c3ccc(Cl)c(Cl)c3)n2C)cc1	NSD2 HMT inh 59.1 | AlphaScreen art inactive
Nc1c2c(=O)oc(-c3ccccc3)cc2nn1-c1ccccc1	NSD2 HMT inh 126.3 | AlphaScreen art inactive
O=C(O)c1cc(N/N=C/c2ccc3c(c2)OCO3)ccc1Cl	NSD2 HMT inh 75.2 (no result: Rce1 inhib) | AlphaScreen art inactive
CN(CCc1ccccn1)C(=O)c1ccc(Sc2ccccc2Cl)c([N+](=O)[O-])c1	none (no result: V-ATPase pHluor, Efflux pump inh, Rce1 inhib)
COc1ccc(/C=C2\SC(=S)N(NS(=O)(=O)c3ccc(C)cc3)C2=O)c(OC)c1	none
COc1ccc(C(C[N+](=O)[O-])c2c(C)[nH]n(-c3ccccc3)c2=O)cc1 (stereo not given)	NSD2 HMT inh 92.3 | AlphaScreen art inactive
O=S(=O)(Nc1cc(Sc2cccc3cccnc23)c(O)c2ccccc12)c1ccccc1	NSD2 HMT inh 56.4 (no result: V-ATPase pHluor, Efflux pump inh) | AlphaScreen art inactive
CC(CCN1CCC(C(O)(c2ccccc2)c2ccccc2)CC1)Oc1ccc(OC(F)(F)F)cc1 (stereo not given)	none (no result: V-ATPase pHluor, Efflux pump inh, NSD2 HMT inh, Rce1 inhib)
O=C(c1ccoc1)N1CCN(c2cc(-c3ccco3)nc3cc(-c4ccco4)nn23)CC1	none (no result: V-ATPase pHluor, Efflux pump inh, NSD2 HMT inh, Rce1 inhib)
CCOc1ccccc1N(CC(=O)NCCc1ccc(OC)c(OC)c1)S(=O)(=O)c1ccccc1	NSD2 HMT inh 54.8 | AlphaScreen art inactive
O=C(CCC(=O)N1CCN(c2ccccc2F)CC1)c1ccc(F)cc1	none
CCOc1ccc(-n2c(COc3ccc(C)cc3)nnc2SCC(=O)Nc2ccc(F)c(F)c2)cc1	none (no result: V-ATPase pHluor, Efflux pump inh, Rce1 inhib)
CCN(C(=S)Nc1ccc(C(C)=O)cc1)C1CCCCC1	NSD2 HMT inh 53.4 | AlphaScreen art inactive
CC(=O)Nc1ccc(NCc2ccc(C)s2)cc1	NSD2 HMT inh 55.8 | AlphaScreen art inactive
O=C(NC(=S)Nc1ccccc1N1CCCC1)c1ccco1	NSD2 HMT inh 74.1 | AlphaScreen art inactive
Cc1ccc(NC(=O)CC2=NC(=O)C(CC(=O)Nc3ccccc3F)S2)cc1 (stereo not given)	NSD2 HMT inh 71 | AlphaScreen art inactive
CCCCn1c(NC(=O)CC)c(C#N)c2nc3ccccc3nc21	none (no result: NPR2 activator, GC-A act)
CC1=CS(=O)(=O)CC1Sc1ncn[nH]1 (stereo not given)	NSD2 HMT inh 143.5 | AlphaScreen art inactive
O=C1C=C(N(CCO)Cc2ccccc2)c2ccccc2C1=O	NSD2 HMT inh 75.9 (no result: NPR2 activator, GC-A act, Efflux pump inh) | AlphaScreen art inactive
Cc1cccc2sc(NNC(=O)c3ccc(S(=O)(=O)N4CCc5ccccc5C4)cc3)nc12	none (no result: NSD2 HMT inh)
CC(C)CN1C(=O)[C@]2(CC(=O)N(C)C2c2ccccc2)c2cc(-n3cc(CCc4ccccc4)nn3)ccc21 (stereo not given in full)	none (no result: V-ATPase pHluor, Efflux pump inh, NSD2 HMT inh, Rce1 inhib)
CC1(C)Cc2c(c(-c3ccco3)[nH]c(=O)c2C#N)CO1	NSD2 HMT inh 58.4 | AlphaScreen art inactive
